For assay [1], the target named is Fibroblast growth factor receptor 4 (Homo sapiens) (UniProt P22455). To be noted: at 1 µM.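 Further: reported figure is the averaged percent inhibition of FGFR4, from the GSK PKIS kinase screening panel.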
For assay [2], the target named is Tyrosine-protein kinase Fgr (Homo sapiens) (UniProt P09769). To be noted: at 0.1 µM.
Assay [3] has the same target. To be noted: at 1 µM.
In assay [4] the target is Vascular endothelial growth factor receptor 1 (Homo sapiens) (UniProt P17948). The settings on record: at 0.1 µM.
Vascular endothelial growth factor receptor 1 (Homo sapiens), sequence (P17948 whole entry): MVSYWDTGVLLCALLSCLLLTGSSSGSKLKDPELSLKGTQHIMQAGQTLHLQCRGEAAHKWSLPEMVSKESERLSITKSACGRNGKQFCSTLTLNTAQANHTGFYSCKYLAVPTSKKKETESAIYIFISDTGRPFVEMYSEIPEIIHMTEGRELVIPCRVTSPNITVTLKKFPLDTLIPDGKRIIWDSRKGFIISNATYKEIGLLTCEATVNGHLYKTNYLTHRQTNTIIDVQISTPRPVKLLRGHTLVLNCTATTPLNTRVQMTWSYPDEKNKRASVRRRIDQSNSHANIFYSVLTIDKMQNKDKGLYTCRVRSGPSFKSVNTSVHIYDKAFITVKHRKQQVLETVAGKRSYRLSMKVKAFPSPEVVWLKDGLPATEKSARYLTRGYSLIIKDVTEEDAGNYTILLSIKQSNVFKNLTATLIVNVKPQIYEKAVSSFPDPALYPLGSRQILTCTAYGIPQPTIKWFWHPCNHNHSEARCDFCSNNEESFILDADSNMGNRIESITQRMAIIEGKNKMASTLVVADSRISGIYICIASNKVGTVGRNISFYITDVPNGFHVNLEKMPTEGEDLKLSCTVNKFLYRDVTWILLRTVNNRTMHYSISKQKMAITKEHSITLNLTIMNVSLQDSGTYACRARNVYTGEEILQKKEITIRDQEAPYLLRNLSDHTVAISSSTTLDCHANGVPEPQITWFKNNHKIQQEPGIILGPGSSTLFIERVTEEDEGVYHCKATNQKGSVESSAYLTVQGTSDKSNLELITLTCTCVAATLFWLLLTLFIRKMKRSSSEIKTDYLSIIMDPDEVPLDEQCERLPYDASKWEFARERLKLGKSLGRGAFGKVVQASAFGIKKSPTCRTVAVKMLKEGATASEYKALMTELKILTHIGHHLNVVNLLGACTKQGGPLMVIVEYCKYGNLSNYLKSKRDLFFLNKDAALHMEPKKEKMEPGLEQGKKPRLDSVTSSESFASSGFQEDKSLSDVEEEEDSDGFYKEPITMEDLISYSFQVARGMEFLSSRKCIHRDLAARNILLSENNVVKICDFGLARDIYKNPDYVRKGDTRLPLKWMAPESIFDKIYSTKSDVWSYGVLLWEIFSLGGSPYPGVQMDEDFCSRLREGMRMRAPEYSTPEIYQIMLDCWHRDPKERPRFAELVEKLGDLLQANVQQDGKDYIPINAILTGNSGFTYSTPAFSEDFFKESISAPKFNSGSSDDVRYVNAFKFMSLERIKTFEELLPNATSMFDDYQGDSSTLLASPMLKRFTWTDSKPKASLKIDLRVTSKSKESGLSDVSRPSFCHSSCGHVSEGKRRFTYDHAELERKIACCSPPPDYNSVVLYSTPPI
Assay [5] shares this target. To be noted: at 1 µM.
For assay [6], the target named is Receptor-type tyrosine-protein kinase FLT3 (Homo sapiens) (UniProt P36888). To be noted: at 0.1 µM.
Assay [7] has the same target. To be noted: at 1 µM.
Assay [8] concerns T1, Receptor-type tyrosine-protein kinase FLT3 (Homo sapiens), P36888 [D835Y].
T1 sequence (whole entry): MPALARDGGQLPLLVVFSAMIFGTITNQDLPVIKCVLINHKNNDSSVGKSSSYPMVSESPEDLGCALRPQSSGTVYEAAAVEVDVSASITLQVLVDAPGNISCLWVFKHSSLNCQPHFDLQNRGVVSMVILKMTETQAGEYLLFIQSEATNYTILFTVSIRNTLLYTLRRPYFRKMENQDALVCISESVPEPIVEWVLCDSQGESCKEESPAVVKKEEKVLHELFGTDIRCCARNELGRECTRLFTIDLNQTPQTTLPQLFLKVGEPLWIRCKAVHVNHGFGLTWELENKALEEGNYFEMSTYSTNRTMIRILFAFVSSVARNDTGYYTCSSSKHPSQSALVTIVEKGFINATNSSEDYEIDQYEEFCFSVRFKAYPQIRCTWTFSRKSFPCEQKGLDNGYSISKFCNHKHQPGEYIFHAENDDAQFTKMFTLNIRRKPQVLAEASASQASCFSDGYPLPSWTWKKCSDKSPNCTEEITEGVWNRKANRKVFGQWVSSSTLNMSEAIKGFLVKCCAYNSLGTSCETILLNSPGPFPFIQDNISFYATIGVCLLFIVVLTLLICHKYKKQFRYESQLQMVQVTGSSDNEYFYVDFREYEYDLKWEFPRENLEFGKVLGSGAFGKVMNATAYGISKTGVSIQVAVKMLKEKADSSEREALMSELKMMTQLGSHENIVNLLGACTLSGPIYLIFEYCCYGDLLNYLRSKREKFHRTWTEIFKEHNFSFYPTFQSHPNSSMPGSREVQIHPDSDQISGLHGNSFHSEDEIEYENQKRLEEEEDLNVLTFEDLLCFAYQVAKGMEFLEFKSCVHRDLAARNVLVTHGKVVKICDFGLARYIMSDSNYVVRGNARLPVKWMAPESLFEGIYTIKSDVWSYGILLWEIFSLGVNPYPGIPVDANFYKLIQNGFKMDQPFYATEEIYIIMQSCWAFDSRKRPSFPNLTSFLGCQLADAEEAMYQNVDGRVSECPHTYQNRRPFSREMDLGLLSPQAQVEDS
The settings on record: at 0.1 µM.

Assay [9] addresses Non-receptor tyrosine-protein kinase TYK2 (Homo sapiens) (UniProt P29597). The settings on record: at 1 µM.
Assay [10] concerns the target T2, Tyrosine-protein kinase receptor TYRO3 (Homo sapiens) (UniProt Q06418).
T2 sequence (whole entry): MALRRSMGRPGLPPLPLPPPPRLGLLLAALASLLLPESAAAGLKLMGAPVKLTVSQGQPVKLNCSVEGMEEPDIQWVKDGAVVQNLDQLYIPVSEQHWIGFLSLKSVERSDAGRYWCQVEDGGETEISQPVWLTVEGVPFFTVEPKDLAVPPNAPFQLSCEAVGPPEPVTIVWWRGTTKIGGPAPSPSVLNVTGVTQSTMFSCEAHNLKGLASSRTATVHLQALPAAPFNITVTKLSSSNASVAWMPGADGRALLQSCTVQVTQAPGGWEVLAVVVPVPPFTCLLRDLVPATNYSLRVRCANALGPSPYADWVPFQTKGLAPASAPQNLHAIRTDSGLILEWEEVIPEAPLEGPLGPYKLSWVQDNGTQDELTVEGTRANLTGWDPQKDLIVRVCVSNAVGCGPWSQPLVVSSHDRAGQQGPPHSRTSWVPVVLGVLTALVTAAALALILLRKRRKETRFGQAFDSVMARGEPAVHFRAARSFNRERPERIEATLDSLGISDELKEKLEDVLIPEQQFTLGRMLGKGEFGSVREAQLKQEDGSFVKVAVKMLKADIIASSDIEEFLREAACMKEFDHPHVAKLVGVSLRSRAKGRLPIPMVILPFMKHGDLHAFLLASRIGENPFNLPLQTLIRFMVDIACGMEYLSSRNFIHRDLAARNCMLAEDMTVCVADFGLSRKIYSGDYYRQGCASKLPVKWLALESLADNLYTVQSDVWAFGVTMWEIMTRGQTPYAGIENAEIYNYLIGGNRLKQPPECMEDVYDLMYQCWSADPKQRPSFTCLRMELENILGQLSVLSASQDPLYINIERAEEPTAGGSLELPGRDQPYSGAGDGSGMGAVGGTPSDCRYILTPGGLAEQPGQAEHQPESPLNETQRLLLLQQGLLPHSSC
To be noted: at 0.1 µM.

The target of assay [11] is T2, Tyrosine-protein kinase receptor TYRO3 (Homo sapiens). To be noted: at 1 µM.
Assay [12] deals with Tyrosine-protein kinase Yes (Homo sapiens) (UniProt P07947). The settings on record: at 0.1 µM.
Tyrosine-protein kinase Yes (Homo sapiens), sequence (P07947 2-543 limits assumed): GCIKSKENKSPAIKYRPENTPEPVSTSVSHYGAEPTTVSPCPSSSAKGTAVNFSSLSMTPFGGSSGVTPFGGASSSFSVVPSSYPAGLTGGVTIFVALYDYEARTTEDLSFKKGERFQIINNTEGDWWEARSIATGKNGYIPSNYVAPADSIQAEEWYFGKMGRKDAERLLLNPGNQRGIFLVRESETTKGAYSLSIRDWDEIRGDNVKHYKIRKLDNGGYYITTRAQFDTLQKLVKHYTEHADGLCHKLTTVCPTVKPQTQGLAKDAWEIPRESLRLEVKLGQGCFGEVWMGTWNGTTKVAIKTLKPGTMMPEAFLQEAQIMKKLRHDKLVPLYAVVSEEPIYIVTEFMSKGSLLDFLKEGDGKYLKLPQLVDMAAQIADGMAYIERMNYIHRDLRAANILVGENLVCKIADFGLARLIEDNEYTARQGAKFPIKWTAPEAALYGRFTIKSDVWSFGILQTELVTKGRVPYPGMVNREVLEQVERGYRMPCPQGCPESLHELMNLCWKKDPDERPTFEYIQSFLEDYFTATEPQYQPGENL
For assay [13] the target is unchanged. To be noted: at 1 µM.
For assay [14], the target named is T3, Tyrosine-protein kinase ZAP-70 (Homo sapiens) (UniProt P43403).
T3 sequence (whole entry): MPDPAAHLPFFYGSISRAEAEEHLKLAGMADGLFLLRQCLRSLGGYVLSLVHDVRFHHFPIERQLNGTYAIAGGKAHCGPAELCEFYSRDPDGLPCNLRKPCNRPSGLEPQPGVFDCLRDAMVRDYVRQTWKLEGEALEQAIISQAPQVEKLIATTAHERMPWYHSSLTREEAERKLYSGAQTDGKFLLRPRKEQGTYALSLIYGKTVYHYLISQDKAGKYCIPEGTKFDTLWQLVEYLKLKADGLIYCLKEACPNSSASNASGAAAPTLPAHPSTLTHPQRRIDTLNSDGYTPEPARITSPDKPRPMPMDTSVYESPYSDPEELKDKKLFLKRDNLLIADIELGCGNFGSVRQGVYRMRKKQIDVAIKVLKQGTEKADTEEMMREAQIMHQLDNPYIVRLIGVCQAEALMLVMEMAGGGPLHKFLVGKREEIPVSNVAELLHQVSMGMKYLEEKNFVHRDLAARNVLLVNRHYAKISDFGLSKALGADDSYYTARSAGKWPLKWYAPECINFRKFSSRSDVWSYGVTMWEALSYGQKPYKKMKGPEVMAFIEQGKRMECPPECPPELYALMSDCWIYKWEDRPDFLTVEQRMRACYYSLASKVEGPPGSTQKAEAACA
The settings on record: at 0.1 µM.

For assay [15], the target named is T3, Tyrosine-protein kinase ZAP-70 (Homo sapiens). The settings on record: at 1 µM.
Assay [16] deals with Serine/threonine-protein kinase B-raf (Homo sapiens) (UniProt P15056). The settings on record: at 0.1 µM.
Serine/threonine-protein kinase B-raf (Homo sapiens), sequence (P15056 whole entry): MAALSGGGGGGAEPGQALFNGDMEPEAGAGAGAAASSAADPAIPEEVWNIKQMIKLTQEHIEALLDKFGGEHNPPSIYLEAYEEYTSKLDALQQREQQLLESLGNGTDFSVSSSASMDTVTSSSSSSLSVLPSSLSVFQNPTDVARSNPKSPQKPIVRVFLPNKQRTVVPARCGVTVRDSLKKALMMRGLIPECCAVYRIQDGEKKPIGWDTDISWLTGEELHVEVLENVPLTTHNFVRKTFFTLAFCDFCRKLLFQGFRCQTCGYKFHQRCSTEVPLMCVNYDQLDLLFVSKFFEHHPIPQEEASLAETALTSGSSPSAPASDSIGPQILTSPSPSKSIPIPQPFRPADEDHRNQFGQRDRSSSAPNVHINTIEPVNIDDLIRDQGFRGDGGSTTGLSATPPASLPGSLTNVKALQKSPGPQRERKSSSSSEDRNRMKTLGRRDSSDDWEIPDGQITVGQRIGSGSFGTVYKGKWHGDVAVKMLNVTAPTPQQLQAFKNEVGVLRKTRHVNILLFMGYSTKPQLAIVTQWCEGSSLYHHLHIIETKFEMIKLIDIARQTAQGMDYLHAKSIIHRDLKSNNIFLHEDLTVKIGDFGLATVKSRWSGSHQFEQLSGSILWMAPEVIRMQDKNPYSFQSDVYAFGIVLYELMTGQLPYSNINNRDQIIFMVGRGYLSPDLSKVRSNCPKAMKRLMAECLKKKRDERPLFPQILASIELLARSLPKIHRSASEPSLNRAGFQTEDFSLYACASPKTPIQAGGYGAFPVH
Assay [17] has the same target. To be noted: at 1 µM.
For assay [18], the system named is Serine/threonine-protein kinase B-raf (Homo sapiens), P15056 [V600E]. The settings on record: at 0.1 µM.
Serine/threonine-protein kinase B-raf (Homo sapiens), P15056 [V600E], sequence (P15056 whole entry V600E): as the sequence (P15056 whole entry) above, with V600E counted along it
Assay [19] shares this test system. The settings on record: at 1 µM.
The target of assay [20] is RAF proto-oncogene serine/threonine-protein kinase (Homo sapiens) (UniProt P04049). To be noted: at 0.1 µM.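 Further: values are mean CRAF kinase inhibition from profiling of the GSK Published Kinase Inhibitor Set.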
RAF proto-oncogene serine/threonine-protein kinase (Homo sapiens), sequence (P04049 whole entry): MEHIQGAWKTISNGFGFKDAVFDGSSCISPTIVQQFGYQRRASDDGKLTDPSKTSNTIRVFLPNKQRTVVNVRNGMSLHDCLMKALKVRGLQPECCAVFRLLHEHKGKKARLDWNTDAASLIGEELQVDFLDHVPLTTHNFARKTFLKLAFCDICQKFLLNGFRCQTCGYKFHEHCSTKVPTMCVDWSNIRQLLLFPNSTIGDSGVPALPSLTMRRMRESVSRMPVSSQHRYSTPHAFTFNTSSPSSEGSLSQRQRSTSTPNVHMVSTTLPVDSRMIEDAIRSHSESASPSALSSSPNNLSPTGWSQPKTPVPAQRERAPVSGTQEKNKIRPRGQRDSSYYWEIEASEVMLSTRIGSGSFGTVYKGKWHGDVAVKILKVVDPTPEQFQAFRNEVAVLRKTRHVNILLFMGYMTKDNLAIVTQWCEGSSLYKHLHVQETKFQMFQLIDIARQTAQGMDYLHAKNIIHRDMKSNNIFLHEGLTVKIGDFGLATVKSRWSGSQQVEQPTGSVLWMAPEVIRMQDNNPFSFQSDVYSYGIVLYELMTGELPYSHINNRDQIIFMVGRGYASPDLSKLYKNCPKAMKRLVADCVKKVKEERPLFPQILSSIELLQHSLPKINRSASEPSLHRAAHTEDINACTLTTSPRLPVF

Tyrosine-protein kinase Fgr (Homo sapiens), sequence (P09769 2-529 limits assumed): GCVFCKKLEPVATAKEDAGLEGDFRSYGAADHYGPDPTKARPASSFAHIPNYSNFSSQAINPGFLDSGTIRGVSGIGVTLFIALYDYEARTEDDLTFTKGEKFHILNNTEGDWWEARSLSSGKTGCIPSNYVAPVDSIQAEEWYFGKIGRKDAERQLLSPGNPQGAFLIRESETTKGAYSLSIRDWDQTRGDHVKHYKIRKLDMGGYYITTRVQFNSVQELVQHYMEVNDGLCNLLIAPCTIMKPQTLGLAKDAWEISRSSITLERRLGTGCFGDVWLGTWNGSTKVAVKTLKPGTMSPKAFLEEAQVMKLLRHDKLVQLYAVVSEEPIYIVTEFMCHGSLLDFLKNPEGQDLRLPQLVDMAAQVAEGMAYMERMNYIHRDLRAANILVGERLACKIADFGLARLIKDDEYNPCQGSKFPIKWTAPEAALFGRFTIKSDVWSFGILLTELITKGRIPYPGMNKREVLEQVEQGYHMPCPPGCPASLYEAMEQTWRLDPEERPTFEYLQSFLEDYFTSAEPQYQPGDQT
Non-receptor tyrosine-protein kinase TYK2 (Homo sapiens), sequence (P29597 whole entry): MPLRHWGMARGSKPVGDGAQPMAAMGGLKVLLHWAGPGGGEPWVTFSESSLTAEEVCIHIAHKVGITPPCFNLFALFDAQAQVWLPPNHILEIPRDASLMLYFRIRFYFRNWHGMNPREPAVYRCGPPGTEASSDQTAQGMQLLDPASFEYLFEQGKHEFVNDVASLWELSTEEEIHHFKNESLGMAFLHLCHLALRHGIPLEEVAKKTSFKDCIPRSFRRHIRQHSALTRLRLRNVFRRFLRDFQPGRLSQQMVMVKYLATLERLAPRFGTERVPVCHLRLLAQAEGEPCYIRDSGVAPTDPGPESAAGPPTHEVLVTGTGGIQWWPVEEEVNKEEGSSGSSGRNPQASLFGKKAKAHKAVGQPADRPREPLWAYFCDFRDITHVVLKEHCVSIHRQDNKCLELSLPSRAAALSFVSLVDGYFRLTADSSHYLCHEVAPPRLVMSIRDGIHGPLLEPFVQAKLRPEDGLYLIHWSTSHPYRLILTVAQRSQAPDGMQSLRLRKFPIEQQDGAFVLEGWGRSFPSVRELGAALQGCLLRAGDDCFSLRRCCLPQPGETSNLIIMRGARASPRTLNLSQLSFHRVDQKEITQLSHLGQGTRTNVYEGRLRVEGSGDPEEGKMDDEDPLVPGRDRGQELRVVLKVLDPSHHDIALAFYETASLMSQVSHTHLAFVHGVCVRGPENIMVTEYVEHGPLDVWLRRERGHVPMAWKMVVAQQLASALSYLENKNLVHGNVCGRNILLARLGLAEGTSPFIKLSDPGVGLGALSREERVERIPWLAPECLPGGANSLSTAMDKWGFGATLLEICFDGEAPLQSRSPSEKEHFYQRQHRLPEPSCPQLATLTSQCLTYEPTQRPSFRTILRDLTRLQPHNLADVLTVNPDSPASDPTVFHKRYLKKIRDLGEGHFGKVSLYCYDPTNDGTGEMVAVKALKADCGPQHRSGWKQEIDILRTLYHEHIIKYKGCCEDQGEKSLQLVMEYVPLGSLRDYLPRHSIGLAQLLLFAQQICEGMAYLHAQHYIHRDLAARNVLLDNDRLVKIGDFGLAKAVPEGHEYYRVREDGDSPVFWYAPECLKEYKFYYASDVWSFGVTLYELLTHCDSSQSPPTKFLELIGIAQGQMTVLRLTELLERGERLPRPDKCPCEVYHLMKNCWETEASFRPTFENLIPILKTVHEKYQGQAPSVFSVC

Broadly, the inhibition is the change of the read-out against control, counted positive when it falls. Consider `CCc1ccc(Oc2nccc(-c3c(-c4ccc(F)cc4)ncn3C3CCNCC3)n2)cc1`, for which the inhibition was 1.42% in assay [1]; 2.39% in assay [2]; 6.95% in assay [3]; 2.69% in [4]; 3.25% in assay [5]; 5.16% in [6]. In addition, the inhibition in [7] is 5.11%; in assay [8] it was -2.28%; in assay [9], -1.9%; in [10] it was 1.15%; in [11], 1.06%; in assay [12], 4.27%. In addition, the inhibition in assay [13] is 7.31%; in assay [14] it was -0.22%; in assay [15], -4.21%; in [16] it was 4.48%; in assay [17] it was 10.2%; in assay [18] it was 4.23%. Also, the inhibition in [19] turned out to be 8.72%; in [20], 1.49%.
For the compound `O=C1Nc2ccc(I)cc2C1=Cc1cc(Br)c(O)c(Br)c1`, the inhibition in assay [1] was 5.57%; in assay [2], 0.14%; in [3], 3.52%; in [4], -0.02%; in assay [5] it was -1.49%; in [6], 2.03%. The inhibition was 5.54% in assay [7]; -4.08% in [8]; -0.2% in [9]; 2.41% in assay [10]; 3.68% in assay [11]; 2.36% in assay [12]. The inhibition in assay [13] amounted to 4.8%; in assay [14], 3.85%; in assay [15] it was 5.52%; in [16], 6.02%; in [17], 15%; in assay [18] it was 4.33%. In assay [20], the inhibition was determined as 8.31%.
On to `NCc1ccc(-n2c(-c3nonc3N)nc3cnccc32)cc1`, for which the inhibition in assay [1] was determined as 0.49%; in [2] it was 1.73%; in assay [3], 3.12%; in assay [4] it was 1.08%; in [5], 1.4%; in assay [6], 1.23%. Also, the inhibition in assay [7] is 3.45%; in assay [8] it was -4.05%; in assay [9], -2.73%; in assay [10] it was 1.87%; in assay [11], 3.1%; in assay [12], 0.26%. For the same compound, the inhibition came to 3.43% in [13]; 6.32% in [15]; 7.22% in assay [16]; 9.93% in assay [17]; 8.7% in assay [18]; 8.53% in assay [19]. In assay [20], the inhibition came to 8.42%.
Turning to `O=C(NCC1CC1)c1ccc(-c2cccc(C(=O)NC3CC3)c2)cc1`, the inhibition in assay [1] is 0.84%; in assay [2], -0.78%; in assay [3], 4.28%; in [4] it was 2.16%; in assay [5] it was 3.45%; in [6], 1.49%. Moreover, the inhibition in [7] is 3.46%; in assay [8], 0.3%; in [9] it was -5.6%; in assay [10], 3.93%; in assay [11], 0.81%; in assay [12] it was -0.02%. Moreover, the inhibition was -2.38% in [13]; 1.15% in assay [14]; 1.3% in assay [15]; 3.46% in assay [16]; 3.07% in assay [17]; 1.59% in [18]. The figures for the inhibition in [19] and in assay [20] were 1.43% and 5.36%, respectively.
As to `C/C(Nc1ccc(S(N)(=O)=O)cc1)=C1/C(=O)Nc2ccccc21`, the inhibition in assay [1] is 3.59%; in assay [2], 0.92%; in assay [3], 11.4%; in assay [4], 10.8%; in [5], 23.6%; in assay [6], 13.9%. For the same compound, the inhibition is 62.9% in assay [7]; 7.17% in [8]; 6.88% in assay [9]; 1.52% in assay [10]; 16.8% in assay [11]; -1.58% in [12]. In addition, the inhibition is 14.1% in [13]; -2.58% in [14]; 0.18% in assay [15]; -1.47% in assay [16]; 0.23% in [17]; -2.48% in [18]. Also, the inhibition in assay [19] is -0.68%; in assay [20] it was -5.23%.
As for `NC(=O)c1cc(-c2ccc(F)cc2)cc(-c2ccncc2)c1N`, the inhibition in assay [1] is -0.36%; in assay [2], 5.32%; in assay [3], 3.24%; in [4], 0.41%; in [5], 0.85%; in assay [6] it was 3.14%. Also, the inhibition in assay [7] was 2.01%; in [8], -6.54%; in [9], -2.58%; in [10] it was 4.68%; in assay [11], 3.84%; in assay [12] it was 3.3%. Further, the inhibition in assay [13] came to 8.03%; in [14], 3.36%; in [15], 4.08%; in assay [16], 6.39%; in assay [17], 7.79%; in [18], 7.49%. Also, the inhibition in assay [19] came out at 7.36%; in assay [20] it was 0.54%.
Take `C[C@@H](Oc1cc(-n2cnc3ccc(OC4CCN(C)CC4)cc32)sc1C(N)=O)c1ccccc1Cl`: the inhibition is -1.19% in assay [1]; 3.65% in [2]; 4.89% in [3]; 1.54% in assay [4]; 3.12% in [5]; 3.07% in [6]. Moreover, the inhibition in assay [7] is 14.4%; in assay [8] it was 1.72%; in assay [9], -7.54%; in assay [10] it was 2.39%; in [11] it was 4.84%; in [12] it was -0.81%. In addition, the inhibition was 3.04% in assay [13]; -2.84% in assay [14]; -1.32% in assay [15]; 5.72% in [16]; 7.68% in [17]; 4.5% in assay [18]. The figures for the inhibition in assay [19] and in assay [20] were 3.24% and 2.09%, respectively.

Values taken from ChEMBL document CHEMBL1961873, “Compounds: GSK PKIS; Assays: Nanosyn kinase panel” (2012).
